Assay [1] has as its system T1, LZK.
T1 construct: gene MAP3K13

Assay [2] relates to MAK.
Assay [3] relates to MET.
The subject of assay [4] is MAPKAPK2.
The subject of assay [5] is MARK3.
Assay [6] deals with T2, MEK1.
T2 construct: gene MAP2K1

Assay [7] relates to MKNK1.
The subject of assay [8] is T3, MLCK.
T3 construct: gene MYLK3

Assay [9] deals with T4, MRCKB.
T4 construct: gene CDC42BPB

Assay [10] has as its system NLK.
For assay [11], the system named is MYLK2.
Assay [12] relates to MYLK.
The test system of assay [13] is MYLK4.
Assay [14] deals with NEK2.
Assay [15] deals with NEK5.
Assay [16] relates to T5, NIK.
T5 construct: gene MAP3K14

Assay [17] deals with T6, NIM1.
T6 construct: gene MGC42105

For assay [18], the system named is T7, OSR1.
T7 construct: gene OXSR1

In general, Kd refers to the free concentration of one partner at which half of the binding sites on the other are occupied at equilibrium, for simple one-to-one binding. Read a low Kd as a tighter complex.
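Note: kd values determined as follow-up on hits from a single-replicate KINOMEscan panel screen.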

`Fc1cccc(COc2ccc(Nc3ncnc4sc(-c5ccc[nH]5)cc34)cc2Cl)c1` [GW707818] gave a Kd in assay [1] above 10 µM. Molecule `O=C(NCCCN1CCCC1=O)c1cnc(NCc2cc(Cl)ccc2Cl)nc1NC1CCNCC1` gave a Kd in [2] above 10 µM. For the molecule `c1ccc(-c2ccc3c(-c4ccnc(Nc5ccc6c(c5)OCCO6)n4)cnn3n2)cc1` [GW818941], the Kd in assay [2] and in [3] was above 10 µM in each case. Regarding `Cn1cc(-c2ccc3c(c2)CCN3C(=O)Cc2cccc(C(F)(F)F)c2)c2c(N)ncnc21` [GSK2606414], in [4], the Kd was above 10 µM. As to `CCn1c(-c2ccncc2)nc2cnccc21` [SB-735216], the dissociation constant (Kd) in [5] is above 10 µM. With `CC(C)(C)OC(=O)NC1CCCN(c2cc(-c3ccc4c(N)n[nH]c4c3)nc(N)n2)C1` (stereo not shown) [GSK2286096], the Kd in assay [6] is above 10 µM.

On to `C[C@H]1CC[C@@H](C(=O)Nc2ccccc2)CN1c1cc(-c2ccc3c(N)n[nH]c3c2)nc(N)n1` [GSK2283293], for which the Kd in [3] was above 10 µM. With `CSc1ccc(NC2=C(c3ccccc3Cl)C(=O)NC2=O)cc1` [SB-342411], the Kd in assay [7] was above 10 µM. In [8], `Nc1n[nH]c2nnc(-c3ccccc3)cc12` [SB-517389] showed a Kd above 10 µM. As for `C[C@@H]1CCN(C(=O)CO)C[C@@H]1N(C)c1ncnc2[nH]ccc12`, the Kd in [9] and in [10] was above 10 µM in each case. As to `O=C(Nc1n[nH]c2nc(-c3ccco3)c(Br)cc12)c1ccc(CN2CCCC2)cc1.O=C(O)[C@H](O)[C@@H](O)C(=O)O` [SB-742352], the Kd in assay [11] came out at 0.12 µM; in assay [12], 1.3 µM.

Turning to `Nc1nc(-c2cccnc2)c(-c2ccnc3ccccc23)s1` [GW684083], the equilibrium dissociation constant (Kd) in assay [13] came to 0.49 µM. In [12], `CN1c2ccc(-c3ccc(C(=O)NCCO)cc3)cc2-c2[nH]ncc2S1(=O)=O` gave a Kd of 0.48 µM. Molecule `COC(=O)c1c(-c2ccccc2)c2cc(Cl)ccc2c(=O)n1Cc1ccc(S(C)(=O)=O)cc1` gave a Kd in assay [14] above 10 µM. `CNc1nccc(-c2c(-c3ccc(F)cc3)ncn2CCCN2CCOCC2)n1` [SB-222516]: in assay [15], the Kd is above 10 µM. The molecule `CS(=O)(=O)CCNCc1ccc(-c2ccc3ncnc(Nc4ccc(OCc5ccccc5)c(Cl)c4)c3c2)o1.Cl` [GW574783] registered a Kd in assay [16] above 10 µM. In assay [17], `CC(=O)Nc1n[nH]c2ncc(-c3ccccc3)cc12` [SB-548492] registered a Kd above 10 µM. Turning to `CNc1nccc(-c2c(-c3ccc(F)cc3)ncn2C2CCN(C)CC2)n1` [SB-222903], binding in assay [10] was put at a Kd of 0.13 µM. `CCCc1ccc(S(=O)(=O)NC2CCN(c3ccnc(Nc4ccc(OC)cc4)n3)C2)cc1` (stereo not shown) [GSK1379737] registered a Kd in assay [18] above 10 µM.

The record behind these values is PMC5540273 (PLoS ONE, 2017).
